# Screens as filed in PubChem BioAssay.
# EPAC1 antag: qHTS for Antagonist of cAMP-regulated guanine nucleotide exchange factor 3 (EPAC1): primary screen; Rap guanine nucleotide exchange factor 3 (Homo sapiens), O95398; actives 0.14% (n = 360,000); EPAC1 GEF assay, Rap1b-BODIPY-GDP exchange fluorescence; Potency, µM (titrated, usually from 115 µM), for the others: at the top dose activity change, negative = inhibition, hits mostly inhibitors; AID 720709, 2013;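 further: plate controls were vehicle for no effect and positive control for full effect; nearly all actives have a fitted effect of over 50% in size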
# EPAC1 ag: qHTS for Agonist of cAMP-regulated guanine nucleotide exchange factor 3 (EPAC1): primary screen; Rap guanine nucleotide exchange factor 3 (Homo sapiens), O95398; EPAC1 agonist qHTS, biochemical assay; response scale: 100% = response to 6.5 mM cAMP; actives 0.073% (n = 360,000); Potency, µM (titrated, usually from 154 µM), without a hit: at the top dose activation, most hits filed as activators; further: nearly all actives have a fitted effect of over 60% in size
#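 Read-out is the fluorescence drop as BODIPY-GDP leaves Rap1B (480 nm excitation, 540 nm emission), recorded every 5 minutes over 30 minutes. Reactions held 100 nM EPAC1, 250 nM Rap1B–BODIPY-GDP and 50 uM GDP, with 6.5 mM cAMP setting full activation.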
# BRCA1 expr up: qHTS Assay to Identify Small Molecule Activators of BRCA1 Expression | MCF7-BRCA1-FFLuc reporter, luminescence, 48 h; response scale: scaled: vehicle 0%, 10 µM genistein 100% | actives 1.1% (n = 380,000) | Potency, µM (top dose mostly 46.1 µM), inactives show at the highest dose activation, hits mostly activators; further: nearly all actives have a fitted effect of over 80% in size
#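 Compounds are tested at multiple concentrations on MCF7 BRCA1-luciferase reporter cells seeded at 2000 per well; after 48 h, a single luminescence end-point is taken and curves fitted to the normalized data.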
# EPAC2 antag: qHTS for Antagonist of cAMP-regulated guanine nucleotide exchange factor 2 (EPAC2): primary screen | EPAC2 GEF exchange of Rap1B-BODIPY-GDP, fluorescence | Potency, µM (highest dose often 114 µM), without a hit: at the top dose activity, negative = inhibition, hits mostly inhibitors | actives 0.18% (n = 360,000); further: on the % scale 0 is the no-effect control and ±100 the full control effect; nearly all actives have a fitted effect of over 45% in size
# EPAC2 ag: qHTS for Agonist of cAMP-regulated guanine nucleotide exchange factor 4 (EPAC2): primary screen; Rap guanine nucleotide exchange factor 4 (Homo sapiens), Q8WZA2; EPAC2 activation, biochemical qHTS; response scale: 100% = 6.5 mM cAMP response; Potency, µM (doses to about 154 µM), without a hit: top-dose activation, usual class: activators; actives 0.079% (n = 360,000); further: nearly all actives have a fitted effect of over 50% in size
#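 Each well held 100 nM EPAC2, 250 nM RAP1B-BODIPY-GDP and 50 uM GDP. Fluorescence, read at 5-min intervals to 30 min, was referenced to a 6.5 mM cAMP positive control.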
# USP1 inh: Inhibitors of USP1/UAF1: Primary Screen; Ubiquitin carboxyl-terminal hydrolase 1 (Homo sapiens), O94782; recombinant USP1/UAF1, Ub-Rhodamine cleavage fluorescence; Potency, µM (highest dose often 57.1 µM), without a hit: top-dose activity change, negative = inhibition, hits mostly inhibitors; actives 0.23% (n = 390,000); further: on the % scale 0 is the no-effect control and ±100 the full control effect; nearly all actives have a fitted effect of over 60% in size
#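 High-throughput fluorogenic screen: 1nM USP1/UAF1 complex, Ub-Rho substrate 150nM final, 50mM HEPES pH 7.8 with 0.5mM EDTA, 0.1 mg/ml BSA, 1mM TCEP and 0.01% Tween-20.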
# An asterisk follows results filed as active; i = inactive; ? = inconclusive; · = not tested or not shown; [ ] = remark or other dose. Shown are actives, neighbours in structure and some others; about 1.4% of the full set was active somewhere. The call rests on the fitted dose curve; in most records, active means well fitted curve in the direction sought with a large enough effect; inconclusive means small, poorly fitted or top-dose-only effect, or another doubt; inactive means no such curve, though single readings can be large; an effect the other way counts as inactive or inconclusive. Potency means the concentration at half of the fitted maximal effect.
SMILES,EPAC1 antag,EPAC1 ag,BRCA1 expr up,EPAC2 antag,EPAC2 ag,USP1 inh
CCCCOc1ccc(C(=O)N=c2sccn2C)cc1OC,12%,7%,4µM*,-5%,5%,-23%
Oc1[nH]c2ccccc2c1N=Nc1ccccc1,6%,-136%,79%,60%,-84%,28µM*
Cc1ccc2c(c1)COc1c3ccc(C(=O)N4CCCCC4)cc3nn1-2,-15%,-4%,4.5µM*,8%,-4%,?
Nc1c(C(=O)C2CC2)sc2nc(-c3cccs3)cc(C(F)(F)F)c12,-4%,27%,-26%,219%,112µM*,?
Cc1ccc(-n2c(C)nc3ccsc3c2=O)cc1,14%,5%,-1%,7%,3%,-18%
Cc1ccc(-c2cc(N)n(-c3ccc(C)cc3)n2)cc1,-22%,-5%,10µM*,-3%,-4%,-5%
O=C(Nc1nnc([C@@H]2C[C@H](O)[C@@H](CO)O2)s1)Nc1ccccc1F,3%,2%,6.3µM*,-7%,5%,·
Nc1ccc2cc3[nH]c4cc(N)ccc4c3nc2c1,i,89µM*,-76%,231%,56µM*,?
CCCN1C(=O)/C(=C/C=C2\N(CC)c3ccccc3C2(C)C)SC1=S,17%,22%,-26%,21%,-12%,75%
O=C(Nc1ccc(Cl)cc1Cl)C1=Cc2ccccc2OC1,-13%,19%,10µM*,-3%,12%,-5%
Cc1ccc(CN=C2Nc3ccccc3CS2)cc1,-3%,19%,?,0%,14%,-21%
Cc1nc(N2CCc3ccccc3C2)[nH]c(=O)c1Cc1ccccc1,12%,3%,1%,7%,1%,-18%
CC1Cc2ccccc2N1C(=O)COc1ccc2c(c1)OCO2 (stereo not given),-12%,7%,3.2µM*,-2%,8%,-8%
CCOC(=O)CC(=O)CSc1ncnc2c1cnn2-c1ccccc1,-4%,-1%,6.3µM*,0%[57.1 µM],-8%,-20%
CCOC(=O)c1oc2ccc(CNCCO)c(Cl)c2c1C,-3%,10%,11µM*,-5%,-1%,-2%
Cc1cccc(C(=O)NC(=O)Nc2c(C)cc(C)nc2C)c1,?,4%,4µM*,1%,9%,-22%
COc1ccccc1C(=O)Nc1ccc(N2CCN(S(C)(=O)=O)CC2)cc1,16%,2%,11µM*,10%,1%,-11%
O=C(O)c1ccc(COc2ccccc2/C=C2/NC(=O)N(c3cccc(Cl)c3)C2=O)cc1,?,89µM*,31%,?,20%,10%
CCOc1ccc(CCNC(=O)Cn2nc(CC)n3c(cc4sccc43)c2=O)cc1,·,·,·,·,·,-22%
NC(=O)CC(NC(=O)Cc1cccc2ccccc12)c1ccc(N2CCN(c3ccccn3)CC2)c([N+](=O)[O-])c1 (stereo not given),-16%,-7%,14%,5%,10%,?
OCc1cnc(SCc2ccccc2F)n1Cc1ccc(F)cc1,·,·,22%,·,·,-9%
O=C(/C=C/c1cccc([N+](=O)[O-])c1)OCC(=O)N1CCCCC1,-15%,2%,20%,-11%,0%,-17%
COc1ccc(C(=O)Cc2nnc(C)s2)c(OC)c1,19%,2%,11µM*,5%,3%,-2%
CCCn1c(=O)c2sccc2n2c(CCCC(=O)N3CCN(c4cccc(C)c4C)CC3)nnc12,·,·,·,·,·,-21%
O=C(O)c1ccccc1N=Nc1ccc(O)cc1,8%,-22%,0%,-4%,7%,-21%
SMILES,EPAC1 antag,EPAC1 ag,BRCA1 expr up,EPAC2 antag,EPAC2 ag,USP1 inh
CCc1ccc2oc(-c3ccc(C)c(NC(=O)c4ccc(C#N)cc4F)c3)nc2c1,·,·,-6%,·,·,-22%
COc1ccc(NC(=O)CSc2nnnn2C)cc1S(=O)(=O)N1CCCCC1,-19%,-4%,5%,-6%,7%,3%
CC1=Nc2ccccc2/C1=C/c1c(N)n2c(S(=O)(=O)C(C)C)nsc2nc1=O,-27%,-3%,-5%,-25%,-6%,?
COCCNC(=O)c1ccc2c3n(nc2c1)-c1ccc(C)cc1CO3,7%,-9%,10%,2%,-4%,-29%
COc1ccc(N(C(=O)c2ccccc2F)S(=O)(=O)c2ccc3c(c2)n(C)c(=O)n3C)cc1,·,·,·,·,·,0%
O=[N+]([O-])c1ccc(O)c(C=Nc2ccc3c(c2)OCCO3)c1,21%,-3%,11µM*,-2%,-2%,-23%
Cc1cccn2c(=O)c3cc(C#N)c(=NC(=O)c4ccccc4)n(Cc4ccco4)c3nc12,89µM*,0%,-22%,?,-7%,-18%
Cc1cc(/C=C2\C(=N)N3N=C(c4ccco4)SC3=NC2=O)c(C)n1Cc1ccccc1,?,9%,4%,-5%,2%,?
O=C1C=C(NCc2ccccc2)c2ccccc2C1=O,?,-8%,-109%,?,26%,2.5µM*
CNC(=O)c1cccc(NC(=O)CCCNC(=O)c2ccc(Cl)cc2)c1,7%,2%,-1%,0%,5%,-35%
O=[N+]([O-])c1cc(/C=N/O)ccc1Oc1ccccc1Cl,3%,-3%,7.1µM*,?,6%,-6%
CCN(CC)c1ccc(/C=C2\C=Cc3ccccc32)cc1,·,·,4.5µM*,·,·,·
Cc1cc(-c2ccccc2)nc(N2CCC(C(=O)NC(C)C)CC2)n1,-5%,9%,2µM*,0%,10%,-3%
C[C@@]12C(=O)Nc3cc(F)ccc3C(=O)N1[C@H]1c3cc(Br)ccc3OC[C@@H]1[C@@H]2c1ccccc1,6%,-9%,-53%,150%,79µM*,-15%
CCC(=O)N1CCC(c2ccc(OC)cc2)=N1,0%,-1%,11µM*,0%,8%,-20%
N#Cc1ccc(CSc2ccccn2)c(Cl)c1,-10%,11%,52%,?,4%,-2%
COc1ccc(S(=O)(=O)Nc2ccc(OCC(=O)O)cc2)c2ccccc12,-15%,8%,-7%,89µM*,7%,-9%
Cc1ccc(S(=O)(=O)Nc2ccc(Br)cc2C(NCC(=O)O)c2ccccc2)cc1 (stereo not given),?,-20%,-10%,-16%,-20%,-8%
Cc1cccc(C(=O)Nc2ccc(C(=O)c3ccncc3)cc2)c1,-9%,-1%,18%,4%,3%,-16%
